# mcGAS inh: mouse cGAS inhibition by luminescence; inhibition, % at 12.5 µM; recombinant cGAS, Kinase-Glo ATP depletion luminescence; 160,000 compounds, 0.15% hits;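 further: 0% = negative control wells and 100% = reference inhibitor with no enzyme activity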
# NPYLR7 ag: activates Aedes aegypti NPYLR7 receptor | HEK293T NPYLR7/Galpha15, GCaMP6s calcium fluorescence | activation, % at 10 µM | 270,000 compounds, 0.15% hits; in the data active means activation above about 40%;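 further: 0% = vehicle and 100% = reference agonist at the receptor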
# hcGAS inh: human cGAS inhibition. recombinant h-cGAS, ATP depletion, Kinase-Glo luminescence. inhibition, % at 12.5 µM. 290,000 compounds, 0.081% hits. AID 1259398;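 further: 0% = vehicle reaction and 100% = reaction without DNA for no activity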
# Target sequence (Q8N884 whole entry, looked up): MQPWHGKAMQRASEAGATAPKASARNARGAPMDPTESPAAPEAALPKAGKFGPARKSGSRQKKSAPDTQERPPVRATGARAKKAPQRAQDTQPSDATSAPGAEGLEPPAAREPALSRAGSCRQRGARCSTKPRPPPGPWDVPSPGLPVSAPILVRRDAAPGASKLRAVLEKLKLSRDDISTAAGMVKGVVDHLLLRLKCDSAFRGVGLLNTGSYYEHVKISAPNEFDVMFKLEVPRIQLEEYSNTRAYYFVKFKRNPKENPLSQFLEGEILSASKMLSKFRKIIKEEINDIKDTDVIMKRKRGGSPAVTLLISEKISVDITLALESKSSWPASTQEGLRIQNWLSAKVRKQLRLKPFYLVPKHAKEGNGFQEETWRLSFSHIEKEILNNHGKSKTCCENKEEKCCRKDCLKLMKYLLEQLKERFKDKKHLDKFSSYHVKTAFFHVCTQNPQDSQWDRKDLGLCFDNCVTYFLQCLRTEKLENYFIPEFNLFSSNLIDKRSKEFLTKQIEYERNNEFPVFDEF
# * = called active by the depositor; / = no result shown; + = active, no number; ! = repeats disagree. An excerpt weighted towards active compounds, which were near 0.3% of everything screened. Unless noted, no stated cut-off is given here; in the data, active means inhibition above about 40%; inactive means the rest.
SMILES,mcGAS inh,NPYLR7 ag,hcGAS inh
Cc1cc(O)c(CN2CCN(CCO)CC2)c2c1C(=O)/C(=C/c1ccco1)O2,-10.2,28.0,-2.2
CC(=O)N1CCN(CC(=O)N2N=C(c3ccccc3F)CC2c2ccc(Cl)cc2)CC1 (configuration not stated),-3.7,4.4,-3.6
O=C(CN1CCCCCC1)NCCn1nnc2ccccc21,/,7.6,1.9
CCOc1ccc(CC(=O)Oc2coc(CSc3nc(C)cc(C)n3)cc2=O)cc1,63.4*,-16.5,-0.3
O=C(CSc1nnc2ccccn12)Nc1c(Cl)c(Cl)cc(Cl)c1Cl,/,-6.5,3.5
CN(C)CCNC(=O)CN1Cc2ccc(N3CCOCC3)nc2C1=O,-4.2,12.8,-3.4
O=C(Nc1c(-c2ccc(Cl)cc2)nc2ccccn12)C1CCC1,-6.1,-4.7,-5.0
O=C1NC(=S)N(c2ccc3ccccc3c2)C(=O)/C1=C/c1ccc(-c2cccc(C(=O)O)c2)o1,81.0*,3.8,56.3*
NC(=O)c1cc(-c2ccccc2)sc1NC(=O)CCl,81.5*,-7.9,3.7
CCN(CC)c1ccc2cc(-c3nnc(Nc4cccc5ccccc45)s3)c(=O)oc2c1,/,8.0,-6.3
CCn1c(=O)c2c(nc(/C=C/c3ccc(OC)c(OC)c3)n2C)n(CC)c1=O,-10.1,84.5*,-7.0
Cc1sc(=NC(=O)c2cccc(C(F)(F)F)c2)n(C(C)C(=O)NC2CC2)c1C (configuration not stated),/,6.9,184.3*
O=C(COc1ccccc1)N1CCCC(CNS(=O)(=O)c2cccs2)C1 (configuration not stated),-2.3,56.7*!,-7.6
CC(C)NC(=O)CNC(=O)CSc1nc2ccccc2s1,/,20.9,-10.2
Cc1cnccc1N1CCCN(C(=O)c2cc(C3CC3)[nH]n2)CC1,/,12.0,-6.6
C=CCCC(O)CN1CCN(Cc2nc(C(=O)Nc3ccc(OC)cc3)co2)CC1 (configuration not stated),-3.7,/,-6.1
COc1ccccc1-c1cc(C(=O)NCCN2CCCCC2)nc2cc(-c3ccc(Cl)cc3)nn12,-5.6,13.9,-0.9
CC(C)Cn1ccc2cc(N)ccc21,-17.0,-3.0,-10.5
O=c1[nH]c2n[nH]c(=S)n2c2c1CCCC2,/,-2.3,50.9*
CCN1CCN(c2ccc(C(=O)C=Cc3ccc(O)c(OC)c3)cc2F)CC1,/,92.9*,-8.0
CC(NCCC(c1ccccc1)c1ccccc1)c1ccccc1 (configuration not stated),-4.6,58.9*!,-4.5
Cc1ccccc1Cn1c(C)c(C(=O)NCc2ccc(C#N)cc2)sc1=O,/,6.1,-8.8
COc1ccc(C=CC(=O)c2ccc(I)cc2)cc1O,24.9,1.1,-11.0
O=C(Nc1cccc(S(=O)(=O)C2CCCC2)c1)c1cc(=O)c2ccccc2o1,/,1.4,-7.3
COc1cccc(C)c1C(=O)N1CCOC(c2ccc(Cl)c(Cl)c2)C1 (configuration not stated),/,21.8,-3.9
SMILES,mcGAS inh,NPYLR7 ag,hcGAS inh
CC[C@@]1(O)C(=O)OCc2c1cc1n(c2=O)Cc2cc3c(CN(C)C)c(O)ccc3nc2-1,/,88.2*,-3.0
Cc1cccc2sc(N(CCCn3ccnc3)C(=O)c3ccc4c(c3)OCCO4)nc12,-9.8,-12.2,-5.4
COc1ccc(/C=C2\Oc3c4c(cc(C)c3C2=O)OCN(Cc2ccncc2)C4)cc1,-6.4,-3.5,-3.5
CCC(=O)N(C)c1nnc(C23CC4CC(CC(C4)C2)C3)s1,-2.4,2.7,-3.6
COc1cc(C(=O)C=Cc2ccc(C#N)cc2)ccc1O,64.1*,1.2,-10.2
COc1cccc(C=CC(=O)c2ccc(OC)c(OC)c2)c1,38.5,-1.3,-6.9
Cc1ccccc1C1CCCN1C(=O)C(C)(C)NC(=O)c1cccs1 (configuration not stated),/,-2.5,50.2*
CCC#CCN1CCOc2c(O)cc(-c3nc(C)cnc3C)cc2C1,/,-5.0,-4.4
O=C1C(=Cc2ccccc2O)NC(=S)N1Cc1ccco1,1.3,80.1*,0.7
COc1cc(/C=C2\SC(=S)N(C(C)C(=O)O)C2=O)ccc1O (configuration not stated),-0.6,81.8*,-9.9
COc1ccccc1C(=O)N(Cc1ccco1)Cc1c(-c2cccc(C)c2)noc1N1CCOCC1,-5.6,6.8,-6.6
CCC(O)CN1CCc2nc(Cc3ccccc3F)[nH]c(=O)c2C1 (configuration not stated),-1.5,-17.4,-2.7
O=C(Cc1c[nH]c2ccccc12)N1CCN(c2cc(-n3cccn3)ncn2)CC1,-7.3,-9.5,-6.4
CCc1cccc2c(C(CC(=O)NCCCN3CCOCC3)c3ccc(OC)c(OC)c3)c[nH]c12 (configuration not stated),67.5*,/,-12.2
O=[N+]([O-])c1ccc2nc(-c3nc4ccc([N+](=O)[O-])cc4[nH]3)[nH]c2c1,/,3.8,-6.9
CCCc1nc(N2CCCN(C(=O)c3ccc4c(c3)OCO4)CC2)c2c(C)nn(-c3ccccc3)c2n1,-6.3,8.0,-7.4
O=C(O)c1cc2cc(Cl)ccc2[nH]1,8.7,-7.4,6.4
COCCN(Cc1ccc(OC)cc1)CC(O)COC(C)C (configuration not stated),-5.2,44.8,-3.1
O=C(CCl)N1CCN(c2ccc(O)cc2)CC1,10.7,-7.5,4.5
C=C(Br)CN(C)CCN1CCOCC1,/,5.2,-7.8
CC(C)CN1C(=O)C(=Cc2c(N3CCN(CCO)CC3)nc3ccccn3c2=O)SC1=S,-5.1,79.0*,-3.6
CN1CCC(N(C)C=C(Cl)C(=O)C(F)(F)F)CC1,-6.2,3.0,-11.2
Fc1c(F)c(F)c(N=Cc2ccc(N3CCOCC3)cc2)c(F)c1F,/,-6.3,1.6
Cc1ccc(N(CCC#N)C(=O)CN2CCCc3ccccc32)cc1C,-17.4,22.3,-6.0
Cc1sc(-n2c(C)ccc2C)c(C(=O)O)c1C,1.9,7.0,0.3
SMILES,mcGAS inh,NPYLR7 ag,hcGAS inh
N#Cc1ccc([N+](=O)[O-])c(O)c1,/,-7.3,3.0
CCOc1ccc(NC(=O)CC(C)O)cc1 (configuration not stated),/,-3.7,-2.6
CC(C)N1CCc2c(sc(NC(=O)CN3C(=O)CCC3=O)c2-c2nc3ccccc3s2)C1,51.1*,33.1,55.8*
O=c1[nH]c2ccccc2n2c(=S)[nH]nc12,52.3*,-0.1,37.8
COc1cn(CC(=O)NC(C)C)c(CN2CCCCC2)cc1=O,-8.7,-3.5,-5.3
Cc1ccc(C)c2sc(N(CCCN3CCOCC3)C(=O)COc3ccccc3)nc12,-8.1,-2.2,-6.2
O=c1[nH]c(=S)[nH]c2c1C(c1cccc([N+](=O)[O-])c1)c1c([nH]c(=S)[nH]c1=O)O2,55.2*,5.3,30.5
Cc1nc(CCNC(=O)c2cc(C(C)C)on2)sc1C,/,0.3,-3.8
CC(=O)Nc1ccc(NC(=O)CSc2nc3c(-c4ccccc4)c(C)nn3c(=O)[nH]2)cc1,-4.1,8.3,28.8
CN(c1ccccc1)S(=O)(=O)c1cccc(NC(=O)COc2cccc(N3CCCC3=O)c2)c1,/,3.0,-3.6
CC(C)c1ccc(/C=C2\Oc3c(ccc4c3CN(C3CCS(=O)(=O)C3)CO4)C2=O)cc1 (configuration not stated),-6.9,43.5,-6.6
Cc1c2c(nc3cc4c(cc13)OCO4)CCc1ccccc1-2,/,1.8,46.7*
CC(C(=O)Nc1ncccn1)N(C)C1CCCN(c2cccnn2)C1 (configuration not stated),/,5.8,-1.9
COc1cc(/C=C(\C#N)C(=O)c2ccc(O)c(O)c2)cc(I)c1O,27.9,191.0*,12.6
Cn1nc(-c2ccc(F)cc2)nc2c(=O)n(C)c(=O)nc1-2,67.3*,2.2,25.7
COC(=O)CN1C(=O)N(CCc2ccccc2)C2(CCN(C3CCOCC3)CC2)C1=O,-6.2,20.3,-8.3

# Assay outcomes from PubChem BioAssay.
